# Data as given in paper PMC10812921, “Transcriptional Coactivator BOB1 (OBF1, OCA-B) Modulates the Specificity of DNA Recognition by the POU-Domain Factors OCT1 and OCT2 in a Monomeric Configuration”.
# Assays:
# POU1 (OCT1 POU domain) = POU1 (OCT1 POU domain) (human, UniProt P14859 260-458); assay: EMSA-SELEX-seq; no BOB1; 20 mM Tris-HCl pH 7.6, 140 mM NaCl, 10% glycerol, 0.5 mM EDTA, 0.05% Triton X-100, 0.1 mg/mL BSA, 0.1 mg/mL poly(dI-dC), 5 mM DTT, room temperature, 20 min; high values mean tight binding; details: protein: recombinant; dsDNA, one strand shown
# Chain of POU1 (OCT1 POU domain) (P14859 260-458): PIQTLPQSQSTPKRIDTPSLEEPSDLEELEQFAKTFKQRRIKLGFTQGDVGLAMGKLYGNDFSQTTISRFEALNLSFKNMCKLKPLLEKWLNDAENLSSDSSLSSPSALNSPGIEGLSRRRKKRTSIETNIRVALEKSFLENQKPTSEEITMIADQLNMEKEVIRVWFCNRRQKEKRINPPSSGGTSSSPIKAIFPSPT
# Procedure, shortened: (§1)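 A double-stranded random 35-nt library (300 ng, PCR-amplified) was incubated with 30 ng tagged POU-domain protein, with or without 28 ng coactivator protein, in 20 μL Tris–HCl pH 7.6 binding buffer for 20 min at RT. The proteins had been expressed in E. coli BL21, purified under denaturing conditions and renatured. Complex bands from native 6% PAGE were eluted and PCR-amplified over four rounds, then sequenced on Illumina. For binding preference, the percentage of sequenced 8-mers matching a motif pattern was calculated.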
# POU2 (OCT2 POU domain) = biological target: T1, POU2 (OCT2 POU domain) (human, UniProt P09086 175-386); assay: as above; details: protein: recombinant; dsDNA, one strand shown
# T1 sequence: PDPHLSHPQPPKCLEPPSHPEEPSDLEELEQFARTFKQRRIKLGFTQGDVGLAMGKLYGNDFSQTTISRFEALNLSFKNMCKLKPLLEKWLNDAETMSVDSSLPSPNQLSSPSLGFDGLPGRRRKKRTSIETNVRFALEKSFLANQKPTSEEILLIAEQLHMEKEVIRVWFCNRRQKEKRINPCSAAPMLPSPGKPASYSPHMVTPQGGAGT
# Procedure, shortened: as §1
# [1] = biological target: POU1 (OCT1 POU domain);BOB1 (OBF1, OCA-B) (human;human, UniProt P14859;Q16633 260-458;1-256, |); assay: EMSA-SELEX-seq; with BOB1 (ternary complex band); 20 mM Tris-HCl pH 7.6, 140 mM NaCl, 10% glycerol, 0.5 mM EDTA, 0.05% Triton X-100, 0.1 mg/mL BSA, 0.1 mg/mL poly(dI-dC), 5 mM DTT, room temperature, 20 min; high values mean tight binding; details: protein: recombinant;recombinant; copies: 1;1; dsDNA, one strand shown
# Procedure, shortened: as §1
# [2] = biological target: T2, POU2 (OCT2 POU domain);BOB1 (OBF1, OCA-B) (human;human, UniProt P09086;Q16633 175-386;1-256, |); assay: as above; details: protein: recombinant;recombinant; copies: 1;1; dsDNA, one strand shown
# T2 sequence 1: T1 sequence
# T2 sequence 2: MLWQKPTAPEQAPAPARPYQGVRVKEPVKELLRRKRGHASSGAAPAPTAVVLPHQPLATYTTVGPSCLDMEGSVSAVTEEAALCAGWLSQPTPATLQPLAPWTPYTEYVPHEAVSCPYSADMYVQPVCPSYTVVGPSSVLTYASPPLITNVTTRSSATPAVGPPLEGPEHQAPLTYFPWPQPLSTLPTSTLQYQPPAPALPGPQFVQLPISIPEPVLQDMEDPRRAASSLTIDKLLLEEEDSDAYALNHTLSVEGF
# Procedure, shortened: as §1
Sequence,binding signal (POU1 (OCT1 POU domain)),binding signal (POU2 (OCT2 POU domain)),binding signal [1],binding signal [2]
ATGCCAAC,0.0225 % of ANNNNAAN 8-mers,0.0293 % of ANNNNAAN 8-mers,0.025 % of ANNNNAAN 8-mers,0.0124 % of ANNNNAAN 8-mers
ATTAAAAA,0.172 % of ANNNNAAN 8-mers,0.219 % of ANNNNAAN 8-mers,0.114 % of ANNNNAAN 8-mers,0.09 % of ANNNNAAN 8-mers
ATTCTAAG,0.0747 % of ANNNNAAN 8-mers,0.0857 % of ANNNNAAN 8-mers,0.0593 % of ANNNNAAN 8-mers,0.0702 % of ANNNNAAN 8-mers
AGCTTAAT,0.0645 % of ANNNNAAN 8-mers,0.0972 % of ANNNNAAN 8-mers,0.0449 % of ANNNNAAN 8-mers,0.0578 % of ANNNNAAN 8-mers
ATGTCAAC,0.0214 % of ANNNNAAN 8-mers,0.023 % of ANNNNAAN 8-mers,0.0273 % of ANNNNAAN 8-mers,0.0215 % of ANNNNAAN 8-mers
AAATCAAC,0.0759 % of ANNNNAAN 8-mers,0.0921 % of ANNNNAAN 8-mers,0.096 % of ANNNNAAN 8-mers,0.0916 % of ANNNNAAN 8-mers
ACATCAAG,0.024 % of ANNNNAAN 8-mers,0.0351 % of ANNNNAAN 8-mers,0.0265 % of ANNNNAAN 8-mers,0.033 % of ANNNNAAN 8-mers
ATCGCAAT,0.0336 % of ANNNNAAN 8-mers,0.0391 % of ANNNNAAN 8-mers,0.0328 % of ANNNNAAN 8-mers,0.0347 % of ANNNNAAN 8-mers
AATCTAAA,0.107 % of ANNNNAAN 8-mers,0.129 % of ANNNNAAN 8-mers,0.0726 % of ANNNNAAN 8-mers,0.0669 % of ANNNNAAN 8-mers
AGATAAAT,0.0892 % of ANNNNAAN 8-mers,0.0886 % of ANNNNAAN 8-mers,0.0617 % of ANNNNAAN 8-mers,0.0627 % of ANNNNAAN 8-mers
AGTTCAAC,0.0229 % of ANNNNAAN 8-mers,0.0173 % of ANNNNAAN 8-mers,0.0246 % of ANNNNAAN 8-mers,0.0173 % of ANNNNAAN 8-mers
ACCGGAAC,0.0137 % of ANNNNAAN 8-mers,0.0138 % of ANNNNAAN 8-mers,0.0133 % of ANNNNAAN 8-mers,0.0124 % of ANNNNAAN 8-mers
ACAACAAT,0.0248 % of ANNNNAAN 8-mers,0.0305 % of ANNNNAAN 8-mers,0.023 % of ANNNNAAN 8-mers,0.0305 % of ANNNNAAN 8-mers
AATTAAAT,0.333 % of ANNNNAAN 8-mers,0.39 % of ANNNNAAN 8-mers,0.19 % of ANNNNAAN 8-mers,0.173 % of ANNNNAAN 8-mers
AGGGCAAG,0.0294 % of ANNNNAAN 8-mers,0.0322 % of ANNNNAAN 8-mers,0.0332 % of ANNNNAAN 8-mers,0.0363 % of ANNNNAAN 8-mers
